The record followed here is PubChem BioAssay (Tox21).

Results filed as inconclusive are left out. Activity calls are given as the source filed them. Calls follow the shape of the dose curve; as a rule, active = well fitted curve in the direction sought with a large enough effect in the repeat runs; inconclusive = weak or mixed curves; inactive = no such curve, though single readings can be large; an effect the other way counts as inactive or inconclusive.

In test [1] the target is Cytochrome P450 2C9 (Homo sapiens) (UniProt P11712). In words: Cytochrome P450 Family 2 Subfamily C Member 9 (CYP2C9) small molecule antagonists: luciferase reporter qHTS assay (AID 1671198). Also: potency is read from the fitted curve at half-maximal effect. In a few lines: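 P450-Glo proluciferin substrate with CYP2C9 enzyme; 10 min RT preincubation, then NADPH regeneration 1 h at 37C; luciferin detection reagent 20 min RT, luminescence in relative luminescence units.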
Chain of Cytochrome P450 2C9 (Homo sapiens) (P11712 whole entry, looked up): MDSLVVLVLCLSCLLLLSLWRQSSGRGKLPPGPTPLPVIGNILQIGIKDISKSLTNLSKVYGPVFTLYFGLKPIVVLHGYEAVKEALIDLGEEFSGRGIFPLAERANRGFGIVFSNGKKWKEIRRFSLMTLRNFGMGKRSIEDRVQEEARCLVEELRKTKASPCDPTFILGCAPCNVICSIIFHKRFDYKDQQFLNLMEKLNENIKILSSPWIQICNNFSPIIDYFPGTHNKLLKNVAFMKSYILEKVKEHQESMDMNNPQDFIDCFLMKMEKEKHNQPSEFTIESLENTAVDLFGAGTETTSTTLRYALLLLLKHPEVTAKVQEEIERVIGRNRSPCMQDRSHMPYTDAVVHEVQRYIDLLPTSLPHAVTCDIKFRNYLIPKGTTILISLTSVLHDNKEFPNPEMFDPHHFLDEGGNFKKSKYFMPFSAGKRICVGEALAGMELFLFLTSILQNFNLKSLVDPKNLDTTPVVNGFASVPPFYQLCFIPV
In general terms: Reporter assays use an easily measured gene product as a stand-in for the process of interest.

The target of test [2] is Cytochrome P450 1A2 (Homo sapiens) (UniProt P05177). Kind of test: Cytochrome P450 Family 1 Subfamily A Member 2 (CYP1A2) small molecule antagonists: luciferase reporter qHTS assay (AID 1671199). Also: potency is read from the fitted curve at half-maximal effect. In a few lines:
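Inhibition of CYP1A2 conversion of proluciferin to luciferin, detected by luminescence. Reaction run 1 h at room temperature with NADPH regeneration after brief compound preincubation.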

The target in test [3] is Voltage-gated inwardly rectifying potassium channel KCNH2 (Homo sapiens) (UniProt Q12809). In words: Human Ether-a-go-go-Related Gene (hERG) channel small molecule antagonists: fluorescence cell-based qHTS assay (AID 1671200).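 Also: hERG-expressing U2OS cells given a thallium stimulus after FluxOR II dye loading; series mostly up to about 77 µM.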 In a few lines:
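Read-out: thallium influx as a surrogate for potassium, tracked as fluorescence (480 nm ex/540 nm em) every second for 2 min after Stimulus Buffer addition in dye-loaded hERG-U2OS cells.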
(The hERG channel carries a current that helps repolarise heart muscle cells.)
Also: nearly all actives have a fitted effect of over 50% in size.

Chain of Voltage-gated inwardly rectifying potassium channel KCNH2 (Homo sapiens) (Q12809 whole entry, looked up): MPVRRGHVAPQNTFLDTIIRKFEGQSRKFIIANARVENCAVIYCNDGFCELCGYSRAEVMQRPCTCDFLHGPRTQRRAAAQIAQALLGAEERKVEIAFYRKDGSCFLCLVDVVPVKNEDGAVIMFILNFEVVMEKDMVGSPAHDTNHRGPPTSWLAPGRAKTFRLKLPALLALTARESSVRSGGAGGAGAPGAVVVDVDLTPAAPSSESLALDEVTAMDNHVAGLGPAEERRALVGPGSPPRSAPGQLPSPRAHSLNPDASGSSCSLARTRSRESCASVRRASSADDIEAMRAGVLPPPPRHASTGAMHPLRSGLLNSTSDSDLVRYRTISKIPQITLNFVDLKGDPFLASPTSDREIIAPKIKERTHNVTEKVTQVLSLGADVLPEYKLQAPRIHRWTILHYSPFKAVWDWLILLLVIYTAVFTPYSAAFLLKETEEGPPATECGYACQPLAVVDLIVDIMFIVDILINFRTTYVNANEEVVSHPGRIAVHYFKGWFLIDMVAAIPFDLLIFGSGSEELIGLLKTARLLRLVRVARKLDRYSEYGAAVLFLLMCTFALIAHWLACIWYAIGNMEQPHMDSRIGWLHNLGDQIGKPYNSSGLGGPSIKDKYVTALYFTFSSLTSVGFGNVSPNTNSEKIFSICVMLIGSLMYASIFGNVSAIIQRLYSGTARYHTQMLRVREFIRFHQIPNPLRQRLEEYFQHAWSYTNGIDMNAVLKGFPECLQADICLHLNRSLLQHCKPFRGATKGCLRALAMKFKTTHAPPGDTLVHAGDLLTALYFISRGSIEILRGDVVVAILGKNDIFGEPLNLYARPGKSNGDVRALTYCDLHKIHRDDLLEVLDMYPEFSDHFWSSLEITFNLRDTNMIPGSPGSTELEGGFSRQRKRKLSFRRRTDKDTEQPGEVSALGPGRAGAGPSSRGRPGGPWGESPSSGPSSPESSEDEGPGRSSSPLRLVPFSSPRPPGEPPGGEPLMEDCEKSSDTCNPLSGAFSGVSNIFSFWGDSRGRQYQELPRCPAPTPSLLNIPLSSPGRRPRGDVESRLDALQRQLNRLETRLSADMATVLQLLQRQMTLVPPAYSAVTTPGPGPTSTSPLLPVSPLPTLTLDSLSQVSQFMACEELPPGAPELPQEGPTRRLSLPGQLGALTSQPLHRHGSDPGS
Chain of Cytochrome P450 1A2 (Homo sapiens) (P05177 whole entry, looked up): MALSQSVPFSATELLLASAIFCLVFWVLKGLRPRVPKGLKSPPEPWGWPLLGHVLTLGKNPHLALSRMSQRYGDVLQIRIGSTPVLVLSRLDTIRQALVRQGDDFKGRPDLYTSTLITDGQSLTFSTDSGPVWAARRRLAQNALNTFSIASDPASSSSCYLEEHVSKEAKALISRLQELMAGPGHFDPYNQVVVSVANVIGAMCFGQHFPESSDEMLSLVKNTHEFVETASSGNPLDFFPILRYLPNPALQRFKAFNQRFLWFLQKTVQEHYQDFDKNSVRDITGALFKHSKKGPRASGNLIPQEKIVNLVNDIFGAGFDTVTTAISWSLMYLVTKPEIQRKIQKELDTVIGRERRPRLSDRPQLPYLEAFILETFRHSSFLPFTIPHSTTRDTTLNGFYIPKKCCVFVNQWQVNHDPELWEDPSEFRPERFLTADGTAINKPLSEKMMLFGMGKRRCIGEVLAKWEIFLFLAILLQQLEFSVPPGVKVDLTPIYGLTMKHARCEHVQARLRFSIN

`CC(C)(CCC(=O)O)C(=O)O`: the Potency entry in test [1] and in test [3] was “inactive” each time. The Potency in test [2] is 28.6 µM (active).
In the case of `Cc1ccc(-c2ccccc2C#N)cc1`, the figures for the Potency in test [1] and in test [2] were 15.5 µM (active) and 13.8 µM (active), respectively. The Potency entry in test [3] is “inactive”.
Regarding `CCCCCCCCCC[N+](C)(C)[O-]`, the Potency entry in test [1], in test [2] and in test [3] was “inactive” throughout.
For `CC(C)COC(=O)c1ccc(N)cc1`, the Potency in test [1] was 13.8 µM (active); in test [2] it was 6.92 µM (active). Further, the Potency result in test [3] was “inactive”.
With `CC[C@H]1OC(=O)[C@H](C)[C@@H](O[C@H]2C[C@@](C)(OC)[C@@H](O)[C@H](C)O2)[C@H](C)[C@@H](O[C@@H]2O[C@H](C)C[C@H](N(C)C)[C@H]2O)[C@](C)(OC)C[C@@H](C)C(=O)[C@H](C)[C@@H](O)[C@]1(C)O`, the Potency result in test [1], in test [2] and in test [3] was “inactive” in each case.
Consider `O=C(c1ccccc1O)c1ccccc1O`, for which the values for the Potency in test [1] and in test [2] were 62.6 µM (active) and 3.52 µM (active), respectively. In addition, the Potency entry in test [3] was “inactive”.
With `CCCc1nn(C)c2c(=O)[nH]c(-c3cc(S(=O)(=O)N4CCN(C)CC4)ccc3OCC)nc12`, in test [1], the Potency was 30.9 µM (active). Besides, in test [2], the Potency entry was “inactive”.
As for `Cc1ccccc1N=C(N)N=C(N)N`, the Potency result in test [1], in test [2] and in test [3] was “inactive” each time.
For the molecule `Cc1ncc(COP(=O)(O)O)c(C=O)c1O`, the Potency result in test [1] and in test [3] was “inactive” each time. In addition, in test [2], the Potency is 17.4 µM (active).
As to `COc1cc2c(cc1OC)-c1cc3ccc(OC)c(OC)c3c[n+]1CC2`, the Potency entry in test [1] and in test [3] was “inactive” each time. In addition, the Potency in test [2] was 35.9 µM (active).
Turning to `C=C[Si](OC(C)=O)(OC(C)=O)OC(C)=O`, the Potency entry in test [1], in test [2] and in test [3] was “inactive” in each case.
`CCCCc1ccc2c(n1)[C@@H](c1ccc(OC)cc1C[C@H](C)C(=O)O)[C@H](C(=O)O)[C@H]2c1ccc2c(c1)OCO2`: in test [1], the Potency is 35.6 µM (active). For the same molecule, the Potency entry in test [2] and in test [3] was “inactive” in each case.
